Source: PubChem BioAssay AID1159580 (chemical genetic matrix, 2015)
Hit rate of the full screen: of about 5,500 compounds, about 2,000 (36%) were called active. About 18% were inconclusive and are not listed. Rule as the data show it: active = normalized growth mostly below about 0.91 (no sharp cut-off); inconclusive = no clear call, values can overlap the other calls; inactive = mostly above about 0.92. The list shows a part of the results.

Assay: chemical genetic growth profiling, strain panel (AID 1159580);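 also: tested at 20 µM; growth read once vehicle control cultures reached saturation at 30 °C; 1 = growth at the plate median or of vehicle wells; lower values mean less growth of the strain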
Conditions: growth OD
[1] = S. cerevisiae deletion strains, locus YAL013W, strain DEP1, stronger effect = lower value
[2] = S. cerevisiae deletion strains, locus YBR229C, strain ROT2, stronger effect = lower value
[3] = S. cerevisiae deletion strains, locus YCL061C, strain MRC1, stronger effect = lower value
[4] = S. cerevisiae deletion strains, locus YDL101C, strain DUN1, stronger effect = lower value
[5] = S. cerevisiae deletion strains, locus YDR150W, strain NUM1, stronger effect = lower value
[6] = S. cerevisiae deletion strains, locus YEL061C, strain CIN8, stronger effect = lower value
[7] = S. cerevisiae deletion strains, locus YGR078C, strain PAC10, stronger effect = lower value
[8] = S. cerevisiae deletion strains, locus YHR030C, strain SLT2, stronger effect = lower value
[9] = S. cerevisiae deletion strains, locus YHR087W, strain rtc3, stronger effect = lower value
[10] = S. cerevisiae deletion strains, locus YJR043C, strain POL32, stronger effect = lower value
[11] = S. cerevisiae deletion strains, locus YJR075W, strain HOC1, stronger effect = lower value
[12] = S. cerevisiae deletion strains, locus YLR039C, strain RIC1, stronger effect = lower value
[13] = S. cerevisiae deletion strains, locus YLR058C, strain SHM2 (second series), stronger effect = lower value
[14] = S. cerevisiae deletion strains, locus YLR085C, strain ARP6, stronger effect = lower value
[15] = S. cerevisiae deletion strains, locus YLR262C, strain YPT6, stronger effect = lower value
[16] = S. cerevisiae deletion strains, locus YML094W, strain GIM5, stronger effect = lower value
[17] = S. cerevisiae deletion strains, locus YMR219W, strain ESC1, stronger effect = lower value
[18] = S. cerevisiae deletion strains, locus YMR263W, strain SAP30, stronger effect = lower value
[19] = S. cerevisiae deletion strains, locus YMR307W, strain GAS1, stronger effect = lower value
[20] = S. cerevisiae deletion strains, locus YNL153C, strain GIM3, stronger effect = lower value
[21] = S. cerevisiae deletion strains, locus YNL298W, strain CLA4 (second series), stronger effect = lower value
[22] = S. cerevisiae deletion strains, locus YNL322C, strain KRE1, stronger effect = lower value
[23] = S. cerevisiae deletion strains, locus YNR030W, strain Alg12, stronger effect = lower value
[24] = S. cerevisiae deletion strains, locus YPL055C, strain LGE1, stronger effect = lower value
[25] = S. cerevisiae deletion strains, locus YPL241C, strain CIN2, stronger effect = lower value
[26] = S. cerevisiae deletion strains, locus YPR135W, strain CTF4, stronger effect = lower value
[27] = S. cerevisiae strains, strain wild type, stronger effect = lower value
[28] = S. cerevisiae deletion strains, locus YHR079C, strain IRE1, stronger effect = lower value
[29] = S. cerevisiae deletion strains, locus YJL095W, strain BCK1, stronger effect = lower value
[30] = S. cerevisiae deletion strains, locus YJR066W, strain TOR1, stronger effect = lower value
[31] = S. cerevisiae deletion strains, locus YLR113W, strain HOG1, stronger effect = lower value
[32] = S. cerevisiae deletion strains, locus YNL183C, strain NPR1, stronger effect = lower value
[33] = S. cerevisiae deletion strains, locus YOR231W, strain MKK1, stronger effect = lower value
[34] = S. cerevisiae deletion strains, locus YPL256C, strain CLN2, stronger effect = lower value

Measured: normalized growth

Cc1cc(=O)n2[nH]cc(C#N)c2n1
inactive: [1] 1 | [2] 1 | [3] 1.02 | [4] 1.01 | [5] 1.04 | [6] 0.999 | [7] 1.01 | [8] 1.09 | [9] 1.01 | [10] 1.02 | [11] 0.995 | S. cerevisiae deletion strains, locus YKL190W, strain CNB1, stronger effect = lower value 0.981 | [12] 1.01 | [13] 1 | [14] 1 | [15] 1.04 | [16] 0.995 | [17] 0.994 | [18] 1.04 | [19] 0.968 | [20] 1.02 | [21] 1.01 | [22] 1 | [23] 1.01 | [24] 1.06 | [25] 0.99 | [26] 1.09 | [27] 0.993

CSC(=CC(=O)c1ccc(Cl)cc1)SC
inactive: [5] 0.888
active: [1] 0.884 | [2] 0.867 | [3] 0.848 | [4] 0.836 | S. cerevisiae deletion strains, locus YDL134C, strain PPH21, stronger effect = lower value 0.747 | [6] 0.74 | [7] 0.872 | S. cerevisiae deletion strains, locus YGR229C, strain SMI1, stronger effect = lower value 0.884 | [8] 0.218 | [9] 0.829 | S. cerevisiae deletion strains, locus YJL187C, strain SWE1, stronger effect = lower value 0.869 | [10] 0.874 | [11] 0.828 | [12] 0.421 | [13] 0.836 | [14] 0.394 | [15] 0.431 | [16] 0.79 | [17] 0.889 | [18] 0.874 | [19] 0.286 | S. cerevisiae deletion strains, locus YNL128W, strain TEP1, stronger effect = lower value 0.888 | [20] 0.879 | [21] 0.645 | [22] 0.895 | [23] 0.765 | [24] 0.771 | [25] 0.685 | [26] 0.352 | [27] 0.811

COC1=C(O)C(=O)c2c(cc3oc(C(C)=O)c(O)c3c2O)C1=O
inactive: [8] 0.986 | [28] 1.01 | [29] 1.03 | [30] 0.957 | [31] 1.04 | [32] 0.973 | [33] 0.999 | [34] 0.973

Cc1csc(NC(=O)Nc2ccc(C(F)(F)F)cc2)c1
active: S. cerevisiae deletion strains, locus YHR205W, strain SCH9, stronger effect = lower value 0.453 | [31] 0.803 | S. cerevisiae deletion strains, locus YLR133W, strain CKI1, stronger effect = lower value 0.675 | [34] 0.857
inactive: S. cerevisiae deletion strains, locus YAR019C, strain CDC15, stronger effect = lower value 0.971 | S. cerevisiae deletion strains, locus YBL105C, strain PKC1, stronger effect = lower value 0.98 | S. cerevisiae deletion strains, locus YBR135W, strain CKS1, stronger effect = lower value 0.963 | S. cerevisiae deletion strains, locus YBR136W, strain MEC1, stronger effect = lower value 0.98 | S. cerevisiae deletion strains, locus YBR160W, strain CDC28, stronger effect = lower value 0.975 | S. cerevisiae deletion strains, locus YDL017W, strain CDC7, stronger effect = lower value 0.977 | S. cerevisiae deletion strains, locus YDL028C, strain MPS1, stronger effect = lower value 0.981 | [4] 1.02 | S. cerevisiae deletion strains, locus YDL108W, strain KIN28, stronger effect = lower value 0.973 | S. cerevisiae deletion strains, locus YDL132W, strain cdc53, stronger effect = lower value 0.97 | S. cerevisiae deletion strains, locus YDL214C, strain PRR2, stronger effect = lower value 0.783 | S. cerevisiae deletion strains, locus YDR052C, strain DBF4, stronger effect = lower value 0.989 | S. cerevisiae deletion strains, locus YDR054C, strain cdc34, stronger effect = lower value 0.95 | S. cerevisiae deletion strains, locus YDR226W, strain ADK1, stronger effect = lower value 0.975 | S. cerevisiae deletion strains, locus YDR477W, strain SNF1, stronger effect = lower value 0.804 | S. cerevisiae deletion strains, locus YER123W, strain YCK3, stronger effect = lower value 0.735 | S. cerevisiae deletion strains, locus YER133W, strain GLC7, stronger effect = lower value 0.848 | S. cerevisiae deletion strains, locus YFL009W, strain cdc4, stronger effect = lower value 0.97 | S. cerevisiae deletion strains, locus YFL029C, strain CAK1, stronger effect = lower value 0.958 | S. cerevisiae deletion strains, locus YFR003C, strain YPI1, stronger effect = lower value 0.972 | S. cerevisiae deletion strains, locus YFR019W, strain FAB1, stronger effect = lower value 0.801 | S. cerevisiae deletion strains, locus YFR028C, strain CDC14, stronger effect = lower value 0.951 | S. cerevisiae deletion strains, locus YGR040W, strain KSS1, stronger effect = lower value 0.848 | S. cerevisiae deletion strains, locus YGR052W, strain FMP48, stronger effect = lower value 0.946 | S. cerevisiae deletion strains, locus YGR092W, strain DBF2, stronger effect = lower value 0.781 | [8] 0.891 | [28] 0.876 | S. cerevisiae deletion strains, locus YHR082C, strain KSP1, stronger effect = lower value 0.893 | S. cerevisiae deletion strains, locus YIL147C, strain SLN1, stronger effect = lower value 0.978 | [29] 0.896 | S. cerevisiae deletion strains, locus YJL128C, strain PBS2, stronger effect = lower value 0.932 | S. cerevisiae deletion strains, locus YJL157C, strain FAR1, stronger effect = lower value 0.718 | S. cerevisiae deletion strains, locus YJR016C, strain ILV3, stronger effect = lower value 0.978 | S. cerevisiae deletion strains, locus YJR066W, strain TOR1 (second series), stronger effect = lower value 0.848 | [30] 0.935 | S. cerevisiae deletion strains, locus YKL048C, strain ELM1, stronger effect = lower value 0.928 | S. cerevisiae deletion strains, locus YKL067W, strain YNK1, stronger effect = lower value 0.805 | S. cerevisiae deletion strains, locus YKL101W, strain HSL1, stronger effect = lower value 0.821 | S. cerevisiae deletion strains, locus YKL193C, strain SDS22, stronger effect = lower value 0.969 | S. cerevisiae deletion strains, locus YKL203C, strain TOR2, stronger effect = lower value 0.907 | S. cerevisiae deletion strains, locus YLR403W, strain SFP1, stronger effect = lower value 0.704 | S. cerevisiae deletion strains, locus YML070W, strain DAK1, stronger effect = lower value 0.755 | S. cerevisiae deletion strains, locus YMR001C, strain CDC5, stronger effect = lower value 0.966 | S. cerevisiae deletion strains, locus YMR205C, strain PFK2 (second series), stronger effect = lower value 0.832 | S. cerevisiae deletion strains, locus YMR277W, strain FCP1, stronger effect = lower value 0.965 | S. cerevisiae deletion strains, locus YNL006W, strain LST8, stronger effect = lower value 0.99 | S. cerevisiae deletion strains, locus YNL020C, strain ARK1, stronger effect = lower value 0.753 | S. cerevisiae deletion strains, locus YNL161W, strain CBK1, stronger effect = lower value 0.982 | [32] 0.878 | S. cerevisiae deletion strains, locus YNL207W, strain RIO2, stronger effect = lower value 0.965 | S. cerevisiae deletion strains, locus YNL222W, strain SSU72, stronger effect = lower value 0.967 | S. cerevisiae deletion strains, locus YNL307C, strain MCK1 (second series), stronger effect = lower value 0.708 | S. cerevisiae deletion strains, locus YOL078W, strain AVO1, stronger effect = lower value 0.964 | S. cerevisiae deletion strains, locus YOL136C, strain PFK27, stronger effect = lower value 0.739 | S. cerevisiae deletion strains, locus YOR061W, strain CKA2, stronger effect = lower value 0.714 | S. cerevisiae deletion strains, locus YOR119C, strain RIO1, stronger effect = lower value 0.928 | [33] 0.864 | S. cerevisiae deletion strains, locus YOR329C, strain SCD5, stronger effect = lower value 0.978 | S. cerevisiae deletion strains, locus YPL031C, strain PHO85, stronger effect = lower value 0.773 | S. cerevisiae deletion strains, locus YPL153C, strain RAD53, stronger effect = lower value 0.868 | S. cerevisiae deletion strains, locus YPL204W, strain HRR25, stronger effect = lower value 0.902 | S. cerevisiae deletion strains, locus YPL209C, strain IPL1, stronger effect = lower value 0.958 | S. cerevisiae deletion strains, locus YPR025C, strain CCL1, stronger effect = lower value 0.963 | S. cerevisiae deletion strains, locus YPR106W, strain ISR1, stronger effect = lower value 0.971 | S. cerevisiae deletion strains, locus YPR111W, strain DBF20, stronger effect = lower value 0.966 | S. cerevisiae deletion strains, strain NNK1, stronger effect = lower value 0.971 | S. cerevisiae deletion strains, strain TSCII, stronger effect = lower value 0.968
